Common to all, as to design: species or system human, MV4-11 + K-562 + COLO205 + SK-N-BE2 + OVCAR-8
Assay [1] relates to AURKB. The note with it: read-out: apparent Kd; compound concentrations: 100 nM and 1000 nM (sheet 'Samples'), CATDS: 6.5904790346866707E-2; n = 1.
For assay [2], the system named is EPHB6. As to conditions: read-out: apparent Kd; compound concentrations: 100 nM and 1000 nM (sheet 'Samples'), CATDS: 9.2316879629761303E-2; n = 1.
Assay [3] relates to ACAD8. The note with it: read-out: apparent Kd, n = 1.
For assay [4], the system named is FN3KRP. As to conditions: read-out: apparent Kd, n = 1.
The subject of assay [5] is AKT1. As to conditions: read-out: apparent Kd, n = 1.
Assay [6] has as its system AKT2. As to conditions: read-out: apparent Kd, n = 1.
Assay [7] relates to BMPR1B. As to conditions: read-out: apparent Kd; compound concentrations: 100 nM and 1000 nM (sheet 'Samples'), CATDS: 9.3434375492385105E-2; n = 1.
Assay [8] relates to CDK17. The note with it: read-out: apparent Kd, n = 1.
Assay [9] has as its system RIOK2. The note with it: read-out: apparent Kd, n = 1.
Assay [10] relates to DDR2. As to conditions: read-out: apparent Kd, n = 1.
The test system of assay [11] is MAPK14. The note with it: read-out: apparent Kd, n = 1.
The test system of assay [12] is TGFBR1. As to conditions: read-out: apparent Kd; compound concentrations: 100 nM and 1000 nM (sheet 'Samples'), CATDS: 4.6246179171744603E-2; n = 1.
Assay [13] deals with EPHB1. The note with it: read-out: apparent Kd; compound concentrations:100 nM and 1000 nM (sheet 'Samples'); n = 1.
The test system of assay [14] is JAK2. As to conditions: read-out: apparent Kd; compound concentrations:100 nM and 1000 nM (sheet 'Samples'); n = 1.
Assay [15] has as its system FLT4. The note with it: read-out: apparent Kd, n = 1.
The mark [16] stands for this setting: compound concentrations:100 nM and 1000 nM (sheet 'Samples').

Read-outs that look alike come from different tables or passages of the source.

Regarding `Nc1ncc(-c2cn[nH]c2)c2scc(-c3ccc4c(c3)CCN4C(=O)Cc3ccccc3)c12` [GSK2593067A], the figures for the potency estimated from few doses in assay [1] and in [2] were 1230 nM and 522 nM, respectively.

Regarding `COc1ccc(COc2ccc(Cc3cnc(N)nc3N)cc2OC)cc1` [GW632580X], the potency estimated from few doses in assay [3] (setting [16]) is 1640 nM.

For `Cn1cc(C2=C(c3cn(CCCCCO)c4ccccc34)C(=O)NC2=O)c2ccccc21` [RO0318053-000], the potency estimated from few doses in assay [4] (compound concentrations: 100 nM and 1000 nM (sheet 'Samples'), CATDS: 0.23703756302713999) is 69.9 nM.

In the case of `Clc1ccc(-c2nn3ncccc3c2-c2ccnc(Nc3ccccc3)n2)cc1` [GW829055X], the potency estimated from few doses in [3] (compound concentrations: 100 nM and 1000 nM (sheet 'Samples'), CATDS: 3.9352617982793499E-2) was 1220 nM; in assay [5] (compound concentrations: 100 nM and 1000 nM (sheet 'Samples'), CATDS: 3.4502228955022099E-2) it was 1670 nM; in assay [6] (compound concentrations: 100 nM and 1000 nM (sheet 'Samples'), CATDS: 4.03721310315426E-2), 1150 nM; in assay [7], 264 nM; in [8] (compound concentrations: 100 nM and 1000 nM (sheet 'Samples'), CATDS: 3.0637739748937999E-2) it was 2340 nM; in [9] (compound concentrations: 100 nM and 1000 nM (sheet 'Samples'), CATDS: 3.5482707178261498E-2), 1560 nM.

Turning to `Cc1ccc(C(=O)NC2CC2)cc1-c1ccc2[nH]ncc2c1` [GW820759X], the potency estimated from few doses in assay [4] (compound concentrations: 100 nM and 1000 nM (sheet 'Samples'), CATDS: 0.34838904093032003) was 1060 nM.

On to `NS(=O)(=O)c1cccc(-c2ccc3nccc(-c4cccc(S(N)(=O)=O)c4)c3c2)c1` [GW867253X], for which the potency estimated from few doses in assay [3] (compound concentrations: 100 nM and 1000 nM (sheet 'Samples'), CATDS: 0.48469015722886899) was 2110 nM.

For the molecule `COc1ccc(-c2nn3ncccc3c2-c2ccnc(Nc3ccc4c(c3)OCCO4)n2)cc1` [GW827106X], the potency estimated from few doses in assay [10] (compound concentrations: 100 nM and 1000 nM (sheet 'Samples'), CATDS: 4.9498926543833199E-2) is 1520 nM; in assay [11] (compound concentrations: 100 nM and 1000 nM (sheet 'Samples'), CATDS: 7.81285273726149E-2), 610 nM; in assay [12] it was 1810 nM.

Take `Cc1ccc(NC(=O)c2ccc(Cl)cc2)cc1-c1ccc(C(=O)Nc2ccncc2)cc1` [GSK1398467A]: the potency estimated from few doses in assay [4] (compound concentrations: 100 nM and 1000 nM (sheet 'Samples'), CATDS: 0.20437737337719999) was 1180 nM.

As for `COc1cc(F)c(F)c(F)c1C(=O)c1cnc(NC2CCN(S(C)(=O)=O)CC2)nc1N` [RO4600703-000], the potency estimated from few doses in [8] (setting [16]) was 77.3 nM; in [4] (setting [16]), 549 nM.

As to `CC(=O)Nc1ccc2c(C3=C(c4cn(C)c5ccccc45)C(=O)NC3=O)cn(C)c2c1` [RO0317596-000], the potency estimated from few doses in assay [4] (compound concentrations: 100 nM and 1000 nM (sheet 'Samples'), CATDS: 0.121909442798699) was 1250 nM.

Turning to `Cn1cc(C2=C(c3cccc([N+](=O)[O-])c3)C(=O)NC2=O)c2ccccc21` [RO0317474-000], the potency estimated from few doses in assay [4] (compound concentrations: 100 nM and 1000 nM (sheet 'Samples'), CATDS: 0.16649901321048899) is 1070 nM.

In the case of `COc1ccccc1C(=O)c1cnc(NC2CCN(S(C)(=O)=O)CC2)nc1N` [RO4514610-000], the potency estimated from few doses in assay [8] (setting [16]) was 732 nM.

On to `COc1ccc(S(=O)(=O)NC2CCN(c3cc(C)nc(Nc4cccc(C#N)c4)n3)CC2)cc1.O=C(O)C(F)(F)F` [GSK1653539A], for which the potency estimated from few doses in assay [4] (compound concentrations: 100 nM and 1000 nM (sheet 'Samples'), CATDS: 0.40384988174316899) is 910 nM.

As for `COc1cc(N2CCN(C(C)C)CC2)ccc1Nc1nc(Nc2cccc(F)c2C(=O)O)c2cc[nH]c2n1` [GSK1819799A], the potency estimated from few doses was 1940 nM in assay [5] (compound concentrations: 100 nM and 1000 nM (sheet 'Samples'), CATDS: 4.312239107291E-2); 1950 nM in [6] (compound concentrations: 100 nM and 1000 nM (sheet 'Samples'), CATDS: 4.3054850332127297E-2); 2170 nM in assay [8] (compound concentrations: 100 nM and 1000 nM (sheet 'Samples'), CATDS: 4.1653075396407099E-2).

For `NC(=O)c1cccnc1COc1cc(-c2ccc(N3CCOCC3)nc2)cc2ncccc12` [BI01125081], the potency estimated from few doses was 1930 nM in [3] (setting [16]), 2240 nM in assay [10] (setting [16]) and 738 nM in [13].

With `COc1ccc(Nc2nccc(N3CCC(NC(=O)Nc4cccc(OC)c4)C3)n2)cc1` (stereo not shown) [GSK1379742A], the potency estimated from few doses in assay [3] (compound concentrations: 100 nM and 1000 nM (sheet 'Samples'), CATDS: 0.11167502777980801) was 2090 nM.

Turning to `Cc1ccc(CC(=O)N2CCc3cc(-c4cn(C)c5ncnc(N)c45)ccc32)cc1` [GSK2634758A], the potency estimated from few doses in assay [4] (compound concentrations: 100 nM and 1000 nM (sheet 'Samples'), CATDS: 0.17784341210851801) is 1240 nM.

On to `NC(=O)c1sc(-n2cnc3ccc(C(F)(F)F)cc32)cc1OCc1ccccc1Br` [GW853606X], for which, in assay [14], the potency estimated from few doses was 419 nM.

Consider `COc1ccc(C2=C(c3cn(C)c4ccccc34)C(=O)NC2=O)cc1OC` [RO3206363-000], for which the potency estimated from few doses is 180 nM in [5] (compound concentrations: 100 nM and 1000 nM (sheet 'Samples'), CATDS: 7.5592220710657507E-2); 149 nM in [6] (compound concentrations: 100 nM and 1000 nM (sheet 'Samples'), CATDS: 8.3129465265060903E-2); 1770 nM in [15] (compound concentrations: 100 nM and 1000 nM (sheet 'Samples'), CATDS: 3.2229986541726797E-2).

As to `Fc1ccc(-c2ncn(C3CCNCC3)c2-c2ccnc(Oc3ccc4c(c3)OCO4)n2)cc1` [SB-250715], the potency estimated from few doses in assay [3] (setting [16]) was 1570 nM; in assay [5] (setting [16]) it was 2330 nM; in assay [6] (setting [16]), 1360 nM; in [11] (setting [16]), 10.7 nM; in [9] (setting [16]), 1920 nM.

As to `Cl.Oc1ccc2ncnc(Nc3ccc(OCc4ccccc4)cc3)c2c1` [GI262866A], the values for the potency estimated from few doses in [4] (setting [16]) and in assay [11] (setting [16]) were 762 nM and 770 nM, respectively.

Take `COc1cccc(C2=C(c3cn(C)c4c(C)cccc34)C(=O)NC2=O)c1` [RO3301012-000]: the potency estimated from few doses in [4] (compound concentrations: 100 nM and 1000 nM (sheet 'Samples'), CATDS: 0.113294190935364) is 1300 nM.

Consider `Fc1cccc(COc2ccc(Nc3ncncc3C#Cc3ccccc3)cc2Cl)c1` [GW651576X], for which the potency estimated from few doses in assay [3] (compound concentrations: 100 nM and 1000 nM (sheet 'Samples'), CATDS: 5.0604868868818903E-2) is 1740 nM; in assay [5] (compound concentrations: 100 nM and 1000 nM (sheet 'Samples'), CATDS: 4.6282631455897803E-2), 2130 nM; in assay [8] (compound concentrations: 100 nM and 1000 nM (sheet 'Samples'), CATDS: 4.4959210496165199E-2), 2290 nM; in [9] (compound concentrations: 100 nM and 1000 nM (sheet 'Samples'), CATDS: 5.4268483350181501E-2) it was 1510 nM.

Regarding `CS(=O)(=O)c1ccc(-c2nc3n(c2-c2ccncc2)CCC3)cc1` [SKF-105942], the potency estimated from few doses is 1400 nM in assay [3] (compound concentrations: 100 nM and 1000 nM (sheet 'Samples'), CATDS: 0.13672361229607899); 2470 nM in [6] (compound concentrations: 100 nM and 1000 nM (sheet 'Samples'), CATDS: 0.110414115877762).

As for `Nc1c(C(=O)c2ccccc2)cnn1-c1ccc(F)cc1` [RO1151246-000], the potency estimated from few doses is 1760 nM in assay [3] (setting [16]); 1460 nM in [5] (setting [16]); 1800 nM in [6] (setting [16]); 1630 nM in [11] (compound concentrations: 100 nM and 1000 nM (sheet 'Samples'), CATDS: 4.1752144248388801E-2); 1700 nM in assay [9] (setting [16]).

For `Cc1ccc(NC(=O)Nc2ccccc2)cc1-c1ccc(C(=O)Nc2ccncc2)cc1` [GSK1398471A], the potency estimated from few doses in [3] (compound concentrations: 100 nM and 1000 nM (sheet 'Samples'), CATDS: 9.6825044114723993E-2) was 2180 nM.

Consider `Cl.Fc1cccc(COc2ccc(Nc3ncnc4cc(-c5ccc[nH]5)sc34)cc2Cl)c1` [GW693881A], for which the potency estimated from few doses in assay [4] (compound concentrations: 100 nM and 1000 nM (sheet 'Samples'), CATDS: 0.20216809637719099) is 791 nM.

Take `CCS(=O)(=O)c1ccc(OC)c(Nc2ncc(-c3cccc(F)c3)o2)c1` [GW621970X_KCGS]: the values for the potency estimated from few doses in [3] (setting [16]) and in [15] (setting [16]) were 2330 nM and 574 nM, respectively.

Turning to `Cn1cc(C2=C(c3ccccc3[N+](=O)[O-])C(=O)NC2=O)c2ccccc21` [RO0317753-000], the potency estimated from few doses in assay [4] (compound concentrations: 100 nM and 1000 nM (sheet 'Samples'), CATDS: 8.17359273490917E-2) was 1130 nM.

With `Cc1ccc(-n2nc(C(C)(C)C)cc2NC(=O)Nc2ccc(OCCN3CCOCC3)cc2)cc1` [BIRB0876BS], the potency estimated from few doses in assay [3] (setting [16]) was 2100 nM; in assay [10] (setting [16]), 1140 nM; in [14] it was 748 nM.

The values above are taken from publication PMC11062922 (Nature Chemical Biology, 2023).
